Test results taken from PubChem BioAssay AID588549 (Broad Institute, 2011).
About 780 (0.22%) of roughly 360,000 compounds were called active. Only a selection was taken, and actives are over-represented in it overall. A number with no mark means an inactive call. No stated cut-off is given here; in the data, active means inhibition above about 8.5% (passing the limit was not always enough); inconclusive means no clear call, values can overlap the other calls.

The molecules below were run on Mycobacterium tuberculosis FadD28 fatty-acid-AMP ligase (assay: inhibitors of FadD28 bisubstrate probe binding, primary screen, biochemical, fluorescence polarization, single point (AID 588549)). Settings: at 12.5 µM, hits give high values.

Question: How did the inhibition turn out when `COc1ccc(CCNC(=S)NC(=O)/C=C/c2ccc(C)cc2)cc1OC` was run?
Answer: -0.381%

Question: For `COc1cc(-c2nnn(CC(=O)NCc3ccccc3)n2)cc(OC)c1OC`, which inhibition is on record?
Answer: 0.0025%

Question: Which inhibition does the source give for `COc1cc(CNCc2ccc(OC)c3ccccc23)cc(OC)c1OC` here?
Answer: -0.377%

Question: How did the inhibition turn out when `Cc1cc(-c2ccc(C)c(S(=O)(=O)NC(C)Cc3ccco3)c2)on1` (centres undefined) was run?
Answer: -1.87%

Question: Which inhibition does the source give for `O=C(Nc1cc(=O)[nH]c2ncnn12)c1ccccc1Cl` here?
Answer: 0.264%

Question: How did the inhibition turn out when `Cc1ccc(C(O)P(=O)(OC(C)C)c2ccc(N(C)C)cc2)cc1` (centres undefined) was run?
Answer: 0.612%

Question: With `O=C(O)c1ccc(N/N=C/c2ccc3ncccc3c2)cc1` as the molecule, how does the inhibition read?
Answer: -1.11%

Question: With `Cc1ccc(N2CCN(S(=O)(=O)c3ccc(F)cc3)CC2)c(C)c1` as the molecule, how does the inhibition read?
Answer: -3.77%

Question: Which inhibition does the source give for `COCCNC(=O)CCCn1c(=O)c2ccccc2n(Cc2cccc([N+](=O)[O-])c2)c1=O` here?
Answer: -2.03%

Question: How did the inhibition turn out when `O=C(Cn1ccc([N+](=O)[O-])n1)NCc1cccs1` was run?
Answer: -2.06%

Question: With `CSC1=NC2(C)CCCCC2C12C=CC(=O)C=C2` (centres undefined) as the molecule, how does the inhibition read?
Answer: -1.74%

Question: `Nc1ncc(CN2CCCC(C(=O)Nc3ccc(-c4ccco4)cc3)C2)cn1` (centres undefined) was tested. Which inhibition did it give?
Answer: -5.68%

Question: For `O=C(NCCc1ccco1)c1ccc(OCc2cn3ccccc3n2)cc1`, which inhibition is on record?
Answer: -3.83%

Question: How did the inhibition turn out when `CC(C)CNC(=O)C(=O)NCC(c1ccc2c(c1)OCO2)N1CCOCC1` (centres undefined) was run?
Answer: -1.64%

Question: For `COc1cc(OC)cc(C(=O)NC2CCN(C(=O)N3c4ccccc4Sc4ccccc43)CC2)c1`, which inhibition is on record?
Answer: -5.05%

Question: How did the inhibition turn out when `COCCNC(=O)c1ccc2nc(Cc3ccc(OC)c(OC)c3)oc2c1` was run?
Answer: -2.89%

Question: Which inhibition does the source give for `CC12CCC(=O)N1C(C(=O)Nc1ccc(F)c(F)c1F)CS2` (centres undefined) here?
Answer: -2.85%

Question: With `C=CCSc1ccc(S(=O)(=O)N2CCN(C)CC2)cn1` as the molecule, how does the inhibition read?
Answer: -0.339%

Question: With `OCc1ccc(-c2ccccc2)c(-c2ccccc2)c1` as the molecule, how does the inhibition read?
Answer: -0.325%

Question: Which inhibition does the source give for `CC(Nc1ccccc1)c1cccnc1` (centres undefined) here?
Answer: -4.94%

Question: For `CN1C(=O)CC(c2ccccc2)C1=O` (centres undefined), which inhibition is on record?
Answer: -1.61%

Question: `COc1ccc(N2C(=O)/C(=C/c3ccco3)C(=O)NC2=S)cc1` was tested. Which inhibition did it give?
Answer: 32.5% (active)

Question: `O=C(CSc1nc2ccccc2o1)N1CCN(c2ccc(Cl)cc2)CC1` was tested. Which inhibition did it give?
Answer: 1.06%

Question: `COc1cc(C(O)c2nc(-c3cnn(C)c3)cs2)ccc1F` (centres undefined) was tested. Which inhibition did it give?
Answer: -2.58%
